The results in this text go back to PubChem BioAssay (NCATS).

Results filed as inconclusive are left out. Where a call stands in place of a potency, no number is given. Calls of active or inactive are those of the source. Calls come from the whole dose curve; as a rule, active = well fitted inhibition curve with a large enough effect; inconclusive = small, poorly fitted or top-dose-only effect; inactive = flat fitted curve, though single readings scatter.
Potency is the fitted concentration of half-maximal effect.

Chain of Voltage-gated inwardly rectifying potassium channel KCNH2 (Homo sapiens) (Q12809 whole entry, looked up): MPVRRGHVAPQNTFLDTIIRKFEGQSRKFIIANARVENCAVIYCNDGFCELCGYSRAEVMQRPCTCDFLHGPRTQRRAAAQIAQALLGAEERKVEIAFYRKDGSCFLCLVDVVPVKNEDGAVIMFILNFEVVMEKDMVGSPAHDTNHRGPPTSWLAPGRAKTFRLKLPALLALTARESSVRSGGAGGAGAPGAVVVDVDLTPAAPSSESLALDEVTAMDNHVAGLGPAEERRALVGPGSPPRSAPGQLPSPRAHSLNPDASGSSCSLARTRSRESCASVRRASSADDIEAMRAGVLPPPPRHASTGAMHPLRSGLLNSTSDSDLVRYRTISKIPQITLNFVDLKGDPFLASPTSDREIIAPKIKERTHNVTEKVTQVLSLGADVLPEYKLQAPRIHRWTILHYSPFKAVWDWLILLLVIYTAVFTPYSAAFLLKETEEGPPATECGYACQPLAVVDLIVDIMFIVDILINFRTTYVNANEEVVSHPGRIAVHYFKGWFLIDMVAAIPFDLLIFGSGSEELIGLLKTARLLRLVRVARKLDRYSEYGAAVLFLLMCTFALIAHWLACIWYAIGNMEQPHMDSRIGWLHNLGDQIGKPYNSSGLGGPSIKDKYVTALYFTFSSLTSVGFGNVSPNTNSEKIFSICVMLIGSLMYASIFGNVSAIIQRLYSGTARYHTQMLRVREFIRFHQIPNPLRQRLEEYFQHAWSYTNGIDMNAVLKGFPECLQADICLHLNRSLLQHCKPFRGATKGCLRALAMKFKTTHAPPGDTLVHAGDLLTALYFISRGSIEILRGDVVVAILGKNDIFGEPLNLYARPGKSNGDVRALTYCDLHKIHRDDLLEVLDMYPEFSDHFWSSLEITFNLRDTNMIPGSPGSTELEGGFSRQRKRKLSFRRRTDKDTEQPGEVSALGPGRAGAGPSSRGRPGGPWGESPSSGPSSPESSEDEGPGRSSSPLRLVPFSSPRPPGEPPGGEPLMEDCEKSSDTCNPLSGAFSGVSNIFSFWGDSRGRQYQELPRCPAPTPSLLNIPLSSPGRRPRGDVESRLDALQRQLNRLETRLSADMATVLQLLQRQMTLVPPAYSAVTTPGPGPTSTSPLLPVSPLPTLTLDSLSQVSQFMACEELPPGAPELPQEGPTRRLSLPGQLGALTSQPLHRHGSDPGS

The target of this assay is Voltage-gated inwardly rectifying potassium channel KCNH2 (Homo sapiens) (UniProt Q12809). As to the kind of experiment: qHTS Assay for Small Molecule Inhibitors of the Human hERG Channel Activity (AID 588834).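 Note: lower thallium flux fluorescence means stronger hERG block; nearly all actives have a fitted effect of over 50% in size.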 Conditions: U2OS BacMam hERG, FluxOR thallium flux fluorescence; series mostly up to 46.1 µM. In outline:
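In hERG-transduced U2OS cells, dye-loaded for 1 hr at room temperature in dark, test compounds incubated 10 min at 37 °C before thallium stimulation. AC50 values derived by Hill modelling of concentration-response.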
Background: In qHTS, concentration-response curves come from the screen itself.
For `CCC(C)(S(=O)(=O)CC)S(=O)(=O)CC`, the Potency entry is “inactive”.
To `Oc1ccc2c3c1O[C@H]1[C@@H](O)CC[C@@]4(O)[C@@H](C2)N(CC2CCC2)CC[C@]314` belongs “inactive”; to `[S]=[Sb](=[S])[S][Sb](=[S])=[S]`, “inactive”; to `CCCCCCC(C)(C)c1ccc([C@@H]2C[C@H](O)CC[C@H]2CCCO)c(O)c1`, 8.91 µM (active).
`Cc1[nH]c2ccc(O)cc2c1CCN`: the Potency result was “inactive”.
To `C=C[C@H]1CN2CC[C@H]1C[C@@H]2[C@@H](O)c1ccnc2ccccc12` belongs 14.1 µM (active).
`CCCn1c(C)c(C(=O)c2ccc3ccccc3c2)c2ccccc21`: the Potency is 6.31 µM (active).
Take `NCCc1c[nH]c2ccc(C(N)=O)cc12`: the Potency result is “inactive”.
Then `CC1(C)S[C@@H]2[C@H](N)C(=O)N2[C@H]1C(=O)O`, with “inactive”; and `CCN(CC)C(=O)N[C@H]1C[C@@H]2c3cccc4[nH]cc(c34)C[C@H]2N(C)C1`, with “inactive”; and `CC(=O)Oc1ccc2c3c1O[C@H]1[C@@H](OC(C)=O)C=C[C@H]4[C@@H](C2)N(C)CC[C@@]341`, with “inactive”.
To `CCCn1c(=O)c2[nH]c(C3CCCC3)nc2n(CCCOC(=O)c2ccc(S(=O)(=O)F)cc2)c1=O` belongs 14.1 µM (active); to `NC(=O)CI`, “inactive”.
In the case of `CN[C@H]1C[C@@H](N)[C@H](O)[C@@H](O[C@@H]2O[C@H](CO)[C@H](O)[C@@H]3OC4(O[C@H]23)O[C@H](C(N)CO)[C@H](O)[C@H](O)[C@H]4O)[C@@H]1O` (some centres undefined), the Potency entry is “inactive”.
With `NC(=O)COc1c(F)cc(SCCNS(=O)(=O)c2ccccc2)cc1F`, the Potency result is “inactive”.
Regarding `Oc1ccc2c3c1O[C@H]1c4oc5ccccc5c4C[C@@]4(O)C(C2)N(CC2CC2)CCC314` (some centres undefined), the Potency was 0.355 µM (active).
Then `C[N+]1(C)CCOC(O)(c2ccc(-c3ccc(C4(O)C[N+](C)(C)CCO4)cc3)cc2)C1` (centres undefined), with “inactive”.
To `CCNCC(O)c1cccc(O)c1` (centres undefined) belongs “inactive”; to `CC(C)(C)c1o[nH]c(=O)c1CC(N)C(=O)O` (centres undefined), “inactive”; to `C[N+]1(C)CCC(OC(=O)C(c2ccccc2)c2ccccc2)CC1`, “inactive”.
Consider `CC(C)CC(NP(=O)(O)O[C@@H]1O[C@@H](C)[C@H](O)[C@@H](O)[C@H]1O)C(=O)NC(Cc1c[nH]c2ccccc12)C(=O)O` (some centres undefined), for which the Potency result is “inactive”.
As to `NCC[C@H](O)C(=O)N[C@@H]1C[C@H](N)[C@@H](O[C@H]2O[C@H](CN)[C@@H](O)[C@H](O)[C@H]2N)[C@H](O[C@@H]2O[C@H](CO)[C@@H](O)[C@H]2O)[C@H]1O`, the Potency entry is “inactive”.
Consider `CC(=O)O[C@H]1C[C@H](O[C@H]2[C@@H](O)C[C@H](O[C@H]3[C@@H](O)C[C@H](O[C@H]4CC[C@@]5(C)[C@H](CC[C@@H]6[C@@H]5C[C@@H](O)[C@]5(C)[C@@H](C7=CC(=O)OC7)CC[C@]65O)C4)O[C@@H]3C)O[C@@H]2C)O[C@H](C)[C@H]1O[C@@H]1O[C@H](CO)[C@@H](O)[C@H](O)[C@H]1O`, for which the Potency entry was “inactive”.
As for `CCCN(CCC)[C@H]1CCc2c(F)ccc(O)c2C1`, the Potency is 7.08 µM (active).
Regarding `C[C@H](Cc1ccc2c(c1)OC(C(=O)O)(C(=O)O)O2)NC[C@H](O)c1cccc(Cl)c1`, the Potency entry was “inactive”.
Then `NC(Cc1cc(O)c(O)cc1O)C(=O)O` (centres undefined), with “inactive”; and `CN1CC[C@@]2(C)c3cc(O)ccc3N(C)C12` (some centres undefined), with 35.5 µM (active); and `COc1ccc2c3c1O[C@H]1[C@@H](O)C=C[C@H]4[C@@H](C2)NCC[C@@]341`, with “inactive”.
Then `C[C@@H](CO)NC(=O)[C@@H]1C=C2c3cccc4[nH]cc(c34)C[C@H]2N(C)C1`, with “inactive”.
Then `Cc1c2ccncc2c(C)c2c1[nH]c1ccccc12`, with 20 µM (active); and `N#CC(C#N)=Cc1cc(O)c(O)c(O)c1`, with “inactive”; and `O=[N+]([O-])c1cc(O)c(O)c([N+](=O)[O-])c1`, with “inactive”.
For the molecule `CCOC(=O)/C=C(C)/C=C/C[C@@H](C)CCCC(C)C`, the Potency entry is “inactive”.
Then `O=C(CS(=O)C(c1ccccc1)c1ccccc1)NO` (centres undefined), with “inactive”; and `COc1ccc(CNC(=O)/C=C/c2ccc3[nH]cc(CCN(C)C)c3c2)cc1`, with 11.2 µM (active).
As for `C/C(=C\c1csc(C)n1)[C@@H]1C[C@@H]2O[C@]2(C)CCC[C@H](C)[C@H](O)[C@@H](C)C(=O)C(C)(C)[C@@H](O)CC(=O)O1`, the Potency result is “inactive”.
With `NCCCP(=O)(O)O`, the Potency result is “inactive”.
To `CC(=O)O[C@H]1CC[C@@]2(C)C(=CC[C@@H]3[C@@H]2CC[C@]2(C)C(=O)CC[C@@H]32)C1` belongs “inactive”; to `CCCCCCC(=O)O[C@H]1CC[C@H]2[C@@H]3CC[C@H]4CC(=O)C=C(C)[C@]4(C)[C@H]3CC[C@]12C`, 14.1 µM (active).
